Compound activity as filed in PubChem.
EBNA-1 inh = EBNA-1 DNA-binding inhibitors, primary screen, biochemical, fluorescence polarization; inhibition, % at 14.8 µM; 0.34% of 300,000 active; AID 1950, 2009; in the data active means inhibition above about 28%
LYPLA2 counter = LYPLA2 inhibitors, primary screen, counter-screen for PME1 inhibitor project, biochemical, fluorescence polarization, FP-Rh probe ABPP. Acyl-protein thioesterase 2 (Homo sapiens), O95372. recombinant LYPLA2. inhibition, % at 5.9 µM. 0.38% of 320,000 active. AID 2177, 2009;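 active means inhibition above the screen-wide mean plus 3 SD, limit set per campaign, cut at about 26% in these data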
Target sequence (O95372 whole entry, looked up): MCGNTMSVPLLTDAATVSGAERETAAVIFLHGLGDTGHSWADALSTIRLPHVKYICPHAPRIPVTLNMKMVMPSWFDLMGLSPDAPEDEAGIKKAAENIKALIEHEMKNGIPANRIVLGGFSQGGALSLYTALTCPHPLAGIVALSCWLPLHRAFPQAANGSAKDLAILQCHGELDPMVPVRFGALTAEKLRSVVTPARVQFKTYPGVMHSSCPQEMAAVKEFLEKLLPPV
LYPLA1 inh = LYPLA1 inhibitors, primary screen, counter-screen for PME1 inhibitor project, biochemical, fluorescence polarization, FP-Rh probe ABPP; inhibition, % at 5.9 µM; 0.16% of 320,000 active; recombinant LYPLA1; AID 2174, 2009;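 active means inhibition above the mean of all tested compounds plus 3 SD, set per campaign, cut at about 14% in these data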;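 further: inhibitors block serine hydrolase probe labeling of LYPLA1 so polarization falls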
Target sequence (O75608 whole entry, looked up): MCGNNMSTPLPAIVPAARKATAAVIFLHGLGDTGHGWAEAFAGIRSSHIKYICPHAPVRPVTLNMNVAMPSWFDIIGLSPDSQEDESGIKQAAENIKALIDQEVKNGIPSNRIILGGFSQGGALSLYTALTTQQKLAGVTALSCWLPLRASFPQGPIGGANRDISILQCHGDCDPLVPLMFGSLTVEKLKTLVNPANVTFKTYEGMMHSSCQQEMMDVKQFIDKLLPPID
ZTA counter = ZTA (EBV) inhibition in EBNA-1 counter-screen; ZTA-DNA binding, fluorescence polarization; inhibition, % at 11 µM; 0.15% of 320,000 active; in the data active means inhibition above about 33%
LANA-H2B inh = blockers of LANA interaction with H2A/H2B – biochemical, FP readout, HTS, primary screen. Protein LANA1 (Human herpesvirus 8 type P (isolate GK18)), Q9QR71. cell-free LANA-H2A/H2B peptide, fluorescence polarization. inhibition, % (concentration not given with the values). 0.6% of 320,000 active. AID 2629, 2010; in the data active means inhibition mostly above about 10%, no sharp cut-off; inactive means mostly below about 6.7%
LYPLA2 conf = LYPLA2 inhibitors, retest, confirmation, counter-screen for PME1 inhibitor project, biochemical, fluorescence polarization, FP-Rh probe ABPP; shares compounds with LYPLA2 counter; recombinant LYPLA2; inhibition, % at 5.9 µM; 72% of 1,100 active; AID 2232, 2010;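 active means mean inhibition across replicates above the hit cutoff set in the primary screen, cut at about 26% in these data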;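 further: blocked labeling of the enzyme by serine hydrolase FP-Rh probe lowers polarization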
LYPLA2 gel ABPP = LYPLA2 inhibitors in proteome, late-stage follow-up, gel-based competitive ABPP, fluorescence, assay provider | shares compounds with LYPLA2 counter | rhLYPLA2 in mouse brain proteome, gel ABPP FP-Rh | inhibition, % at 20 µM | 30% of 150 active;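 active means inhibition of LYPLA2 enzyme probe labeling above about 50%, limit read from the data; inactive means inhibition below that limit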;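 further: loss of FP-Rh probe labeling of the LYPLA2 gel band measured as band density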
Numbers stand for hits; i = inactive; nt = not tested or not shown. Hits are enriched below; roughly 1.4% of the tested compounds scored in any of these assays.

SMILES | EBNA-1 inh | LYPLA2 counter | LYPLA1 inh | ZTA counter | LANA-H2B inh | LYPLA2 conf | others
O=C(NCC1CCN(c2ccc(S(=O)(=O)N3CCOCC3)cc2)CC1)c1cccc(Cl)c1 | i | 32 | i | i | i | 31
O=C(Nc1ccc(S(=O)(=O)N2CCCC2)cc1)c1c(F)cccc1F | i | 28 | i | i | i | i
Cc1ccc2[nH]c3c(=O)n(CC(=O)Nc4ccccc4N4CCN(C)CC4)ncc3c2c1 | i | i | i | i | i | nt
Cc1cc(C)c2[nH]c(=O)c(CN(Cc3cccnc3)C(=S)NCCCN(C)C)cc2c1 | i | i | i | i | i | nt
O=[N+]([O-])c1ccccc1-c1nc(-c2ccc(Br)o2)no1 | i | 32 | i | i | i | 29
CN(CC(=O)Nc1n[nH]c(=S)s1)S(=O)(=O)c1cccc2cccnc12 | i | i | i | i | i | nt
CCOc1cc(CN2CCN(c3cccc(C(F)(F)F)c3)CC2)ccc1O | i | 28 | i | i | i | 29
CCC(C)c1ccc(OCC(=O)Nc2ccc3c(c2)C(=O)NC3=O)cc1 (stereo unspecified) | i | i | i | i | i | nt
COc1ccc(-n2nc(C(=O)NCC(=O)N3CCN(c4ccc(F)cc4)CC3)c3ccccc3c2=O)c(OC)c1 | i | 57.8 | i | i | i | 61.7 | LYPLA2 gel ABPP=i
CC12CCC(c3c(C(=O)N4CCOCC4)nn(-c4ccccc4)c31)C2(C)C (stereo unspecified) | i | 27.6 | i | i | i | i
O=[N+]([O-])c1ccc(C(O)CSC(=S)N2CCCCC2)cc1 (stereo unspecified) | i | i | i | i | i | nt
CC(=O)c1ccc(N2CCN(C(=O)c3ccc(-c4ccccc4)cc3)CC2)cc1 | i | i | i | i | i | nt
O=C(c1ccc(N2CCNCC2)cc1)c1cccnc1 | i | 25.8 | i | i | i | i
CN(Cc1ccc(C(F)(F)F)cc1)C(=O)c1ccc(Oc2ccccc2)cc1 | i | 28.9 | i | i | i | i
Cc1cccc(NC(=O)Nc2ccc(Oc3c(F)c(F)c(F)c(F)c3F)cc2)c1 | i | i | i | i | i | nt
COc1ccc(C(=O)c2ccccc2)c(O)c1 | i | i | i | i | i | nt
CC(C)c1ccc(NC(=O)c2ccccc2NC(=O)C2CCCCC2C(=O)O)cc1 (stereo unspecified) | nt | nt | nt | nt | i | nt
Cc1cccc(S(=O)Cc2ccc(C(=O)N3CCOCC3)o2)c1 (stereo unspecified) | i | i | i | i | i | nt
Cc1ccc(NC(=O)NNC(=O)CN2C(=O)COc3ccccc32)cc1 | i | i | i | i | i | nt
O=C(CSc1nc(=O)n(CCN2CCOCC2)c2c1CCCC2)Nc1ccc(F)cc1F | i | i | i | i | i | nt
Cc1c([N+](=O)[O-])cc(C(=O)Nc2ccc(Cc3ccncc3)cc2)cc1[N+](=O)[O-] | i | 29 | i | i | i | 28
COc1cccc(OCCn2cc(/C=N/NC(=O)c3ccncc3)c3ccccc32)c1 | i | i | i | i | i | nt
CCOC(=O)Cn1cnc2c(cnn2-c2ccc(OC)cc2)c1=O | i | i | i | i | i | nt
COC(=O)c1cc(NC(=O)c2ccccc2)c(=O)oc1C | i | 27 | i | i | i | i
CCOc1ccccc1CN1CCNC(=O)C1CC(=O)N(C)CCc1ccccn1 (stereo unspecified) | i | i | i | i | i | nt
SMILES | EBNA-1 inh | LYPLA2 counter | LYPLA1 inh | ZTA counter | LANA-H2B inh | LYPLA2 conf | others
CSc1ccc(C(=O)C2CCCN(C(=O)c3cc4cc(F)ccc4[nH]3)C2)cc1 (stereo unspecified) | i | 36 | i | i | i | 41
O=C(CN1C(=O)CSc2ccc(C(F)(F)F)cc21)Nc1ccccc1 | i | 37 | i | i | i | 37
COC(=O)c1ccc(NC(=O)C(=O)N2CCN(C(=S)Nc3cccc(C)c3C)CC2)cc1 | i | 50 | i | i | i | 42
CN1CCN(C(CNC(=O)C(=O)Nc2ccc3c(c2)OCCO3)c2ccc(F)cc2)CC1 (stereo unspecified) | i | i | i | i | i | nt
COc1ccccc1NC(=O)CSc1nc2nccnc2c(=O)n1Cc1cccs1 | i | 27 | i | i | i | i
O=C(Nc1cccc(Oc2ccc(C(=O)O)c(C(=O)O)c2)c1)c1ccc(-c2ccccc2)cc1 | i | 54.0 | i | i | i | 39.6
O=C(CNc1ccc(Br)cc1)Nc1ccc(S(=O)(=O)N2CCCC2)cc1 | nt | 29 | i | i | i | i
CCN1C(=O)N[C@@H](c2ccccc2)[C@@H](C(=O)OC)[C@H]1C | i | i | i | i | i | nt
Cc1cc(N2CCOCC2)nc2ccc(NC(=O)CCC(=O)N3CCN(c4cccc(C(F)(F)F)c4)CC3)cc12 | i | 41 | i | i | i | 51 | LYPLA2 gel ABPP=i
CCC(C)C(NC(=O)c1ccccc1NC(=O)c1ccc(OC)cc1)C(=O)NCCCn1ccnc1 (stereo unspecified) | i | i | i | i | i | nt
O=C(Nc1cccs1)Nc1c(F)c(F)c(F)c(F)c1F | i | 29 | i | i | i | 30
O=C(CN1C(=O)COc2ccc(S(=O)(=O)N3CCCC3)cc21)Nc1cccc(F)c1 | i | 41 | i | i | i | 47
COc1ccc(-c2csc(NC(=O)CCN3C(=O)C4CC=CCC4C3=O)n2)cc1OC (stereo unspecified) | i | i | i | i | i | nt
C#CCOCCOCCOCCNc1nc(N2CCN(C(=O)CCCCCCCCCCNC(=O)[C@H](CCCCN)n3cc(CCO)nn3)CC2)nc(N2CCN(C(=O)CCCCCCCCCCNC(=O)[C@@H]([C@H](C)O)n3cc(C)nn3)CC2)n1 | i | i | i | i | i | nt
O=C(OCC(=O)N1CCN(Cc2ccccc2)CC1)c1cc(Cl)ccc1[N+](=O)[O-] | nt | 39 | i | i | i | 40
COc1cc(-c2c(C#N)c(N)nc(SCc3ccncc3)c2C#N)cc(OC)c1OC | i | 35 | i | i | i | 29
O=C1C(Cc2ccccc2)Nc2ncnc(N3CCN(c4ccccc4)CC3)c2N1Cc1ccc(Cl)cc1 (stereo unspecified) | i | i | i | i | i | nt
Cn1c(=O)cc(OCC(=O)N2CCN(c3cccc(C(F)(F)F)c3)CC2)c2ccccc21 | i | 33 | i | i | i | 62 | LYPLA2 gel ABPP=i
CCNCCC(=O)N1c2ccccc2Sc2ccc(C(F)(F)F)cc21 | i | i | i | i | i | nt
Cc1ccc(Oc2coc3cc(OC(=O)c4cccs4)ccc3c2=O)cc1 | i | 48 | i | i | i | 44
Cc1c(Nc2ccc3nonc3c2[N+](=O)[O-])c(=O)n(-c2ccccc2)n1C | i | 32 | i | i | i | 37
O=C(c1ccc(S(=O)(=O)N2CCOCC2)cc1)N1CCN(c2cccc(Cl)c2)CC1 | i | i | i | i | i | nt
COc1cc(/C=N/NC(=O)Cc2ccccc2)ccc1Oc1ccc([N+](=O)[O-])cc1[N+](=O)[O-] | i | 40 | i | i | i | 31
COc1cccc(C(=O)NCC2CCN(c3ccc(S(=O)(=O)N4CCOCC4)cc3)CC2)c1 | i | 29 | i | i | i | i
